# Screens as filed in PubChem.
# A549 tox-1 – Nrf2 qHTS screen for inhibitors: counterscreen for cytotoxicity; 390,000 compounds, 0.16% hits; A549 ARE-Fluc cells, CellTiter-Fluor viability, 18-24 h; Potency, µM (titrated, usually from 46 µM), without a hit: at the highest dose activity change, negative = cytotoxicity, usual class: inhibitors; also: potency is read from the fitted curve at half-maximal effect
#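 A549 ARE_Fluc cells in 5% FBS OPTI-MEM were exposed to compounds in concentration-response for 18-24 h at 37 deg C. Viability was read by CellTiter-Fluor fluorescence (Ex 405/Em 525) after 30 min, before the luciferase read.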
# KB-V1 MDR tox – qHTS assay for MDR1-selective chemotherapeutics: Primary screen using the drug-selected MDR subline cells KB-V1; KB-V1 MDR cells viability, CellTiter-Glo, 72 h; Potency, µM (highest dose often 46.1 µM), usual class: cytotoxic; 400,000 compounds, 3.4% hits; also: potency is read from the fitted curve at half-maximal effect; nearly all actives have a fitted effect of over 60% in size
#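 KB-V1 MDR subline cells in DMEM (phenol-red free, 10% FBS) exposed to compounds in qHTS concentration series for 72 h at 37 degrees C. Viability read by CellTiter-Glo luminescence; concentration-effect curves fitted after normalization and correction.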
# Giardia kill – Small Molecules that selectively kill Giardia lamblia: qHTS. Giardia lamblia trophozoite viability. activity change, % at 7.66 µM, hits read low. 340,000 compounds, 0.15% hits. AID 540267, 2011; in the data active = activity change below about -80%; inconclusive = between about -30% and that limit;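 also: parasites exposed to compound for two days anaerobically before the ATP read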
#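 Luminescent ATP signal served as the viability read-out, measured 15-30 min after adding ATP detection reagent to trophozoites that had been incubated with compounds for 48 hrs at 37 deg C anaerobically at 100 cells/well.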
# Nrf2 inh – Nrf2 qHTS screen for inhibitors; A549 ARE-Fluc reporter, luciferase luminescence, 18-24 h; 360,000 compounds, 2.1% hits; AID 504444, 2011; Potency, µM (doses to about 46 µM), inactives show at the top dose activity change, negative = inhibition, actives largely listed as inhibitors; also: potency is read from the fitted curve at half-maximal effect; nearly all actives have a fitted effect of over 60% in size
#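 Concentration-response testing used A549 ARE_Fluc cells at 5000 cells/well. Following an 18-24 h compound incubation, viability was read by fluorescence (Ex 405/Em 525) and luciferase output by luminescence.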
# PI4K2A block – qHTS for small molecular inhibitors of PI4K2A; Phosphatidylinositol 4-kinase type 2-alpha (Homo sapiens), Q9BTU6; purified PI4K2A, ADP-Glo luminescence, 1 h; stronger effect = lower value; AID 1346378, 2018; activity change, negative = inhibition, % at 76.9 µM; 420,000 compounds, 0.13% hits; in the data active = activity change below about -50%; inconclusive = mostly about -30% to -49%;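 also: -100% = wells without enzyme as full effect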
#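 Compounds are screened against recombinant PI4K2A using PI as substrate and ATP, the latter dispensed at 300 microM. Reactions run one hour at ambient temperature before ADP-Glo detection; full inhibition defined by wells lacking enzyme.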
# KB-3-1 cytotox – qHTS assay for MDR1-selective chemotherapeutics: Primary screen using the parental adenocarcinoma cell KB-3-1; KB-3-1 viability, CellTiter-Glo ATP luminescence, 72 h; Potency, µM (doses to about 46.1 µM), hits mostly cytotoxic; 400,000 compounds, 1.4% hits; AID 1347075, 2019; also: potency is read from the fitted curve at half-maximal effect; nearly all actives have a fitted effect of over 60% in size
#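 Here the drug-naive KB-3-1 line serves as comparator for MDR sub-line selectivity; cells received compound titrations, 72 h at 37 °C, then CellTiter-Glo readout.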
# FLuc enzyme inh – Nrf2 qHTS screen for inhibitors: Purified Fluc Biochemical Counterscreen for Hit Validation; shares compounds with Nrf2 inh; purified firefly luciferase, luminescence inhibition; Potency, µM (top dose mostly 57.5 µM), without a hit: at the top dose activity change, negative = inhibition, actives largely listed as inhibitors; 1,400 compounds, 4% hits; also: potency is read from the fitted curve at half-maximal effect; nearly all actives have a fitted effect of over 65% in size
# Target sequence (P08659 whole entry, looked up): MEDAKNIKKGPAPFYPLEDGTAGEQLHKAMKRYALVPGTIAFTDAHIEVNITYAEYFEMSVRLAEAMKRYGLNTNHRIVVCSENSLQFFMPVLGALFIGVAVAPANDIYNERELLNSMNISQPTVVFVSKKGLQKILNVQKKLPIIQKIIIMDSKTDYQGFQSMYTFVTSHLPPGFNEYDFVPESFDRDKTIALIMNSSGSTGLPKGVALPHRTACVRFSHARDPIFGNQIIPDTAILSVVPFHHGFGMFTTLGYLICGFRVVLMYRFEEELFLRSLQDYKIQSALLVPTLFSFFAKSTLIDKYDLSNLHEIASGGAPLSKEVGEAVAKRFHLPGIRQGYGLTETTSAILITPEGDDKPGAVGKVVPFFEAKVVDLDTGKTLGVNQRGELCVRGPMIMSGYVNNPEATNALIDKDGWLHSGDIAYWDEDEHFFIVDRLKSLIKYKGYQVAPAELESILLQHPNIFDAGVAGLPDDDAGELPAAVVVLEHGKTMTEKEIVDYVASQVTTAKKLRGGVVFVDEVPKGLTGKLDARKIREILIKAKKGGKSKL
# A549 tox-2 – Nrf2 qHTS screen for inhibitors: A549 ARE-Fluc Cytotoxicity Counterscreen for Hit Validation; shares compounds with Nrf2 inh; 1,400 compounds, 2% hits; Potency, µM (top dose mostly 46.1 µM), for the others: top-dose activity change, negative = cytotoxicity, usual class: inhibitors; A549 ARE-Fluc cells, cytotoxicity counterscreen;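 also: potency is read from the fitted curve at half-maximal effect; cells exposed to compounds for 18 to 24 hours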
# Nrf2 ARE inh – Nrf2 qHTS screen for inhibitors: Nrf2 A549 ARE-Fluc Confirmation Assay for Hit Validation; 1,400 compounds, 74% hits; A549 ARE-firefly luciferase reporter, luminescence; shares compounds with Nrf2 inh; Potency, µM (highest dose often 46.1 µM), for inactives: at the highest dose activity change, negative = inhibition, usual class: inhibitors; also: potency is read from the fitted curve at half-maximal effect; nearly all actives have a fitted effect of over 65% in size
# The depositor's hits bear a star; i = inactive; ? = inconclusive; · = not tested or not shown. In the library only some 5.7% were active in any assay of this set; here they are far more common. Unless noted, calls follow the shape of the dose curve; as a rule, active = well fitted curve in the direction sought with a large enough effect; inconclusive = small, poorly fitted or top-dose-only effect, or another doubt; inactive = no such curve, though single readings can be large; an effect the other way counts as inactive or inconclusive. Unless noted, % is scaled to controls: 0 for no effect and ±100 for the full control effect.
SMILES,A549 tox-1,KB-V1 MDR tox,Giardia kill,Nrf2 inh,PI4K2A block,KB-3-1 cytotox,FLuc enzyme inh,A549 tox-2,Nrf2 ARE inh
CCc1cc(C(=O)NC2CCCc3c2cnn3-c2cccc(C)c2C)n(C)n1 (centres undefined),?,?,-11.2,0.184µM*,-4.3,?,0.9%,-3.4%,0.082µM*
COC(=O)c1c(NC(=O)C(C)C)sc2c1C(C(=O)OC)CC2 (centres undefined),-0.6%,13µM*,-3.0,7.8%,9.9,?,·,·,·
CC(C)c1ccccc1NC(=O)Nc1nnc([C@H]2C[C@H](O)[C@@H](CO)O2)s1,·,i,·,·,-2.8,0.0012µM*,·,·,·
N=c1ccn(Cc2ccc(F)cc2)cc1,-12.7%,i,-12.5,2.31µM*,0.5,5.8µM*,?,20.6µM*,23.1µM*
CC(C)CN1C(=O)[C@]2(CC(=O)N(C)C2c2ccccc2)c2cc(-n3cc(C4=CCCCC4)nn3)ccc21 (some centres undefined),·,·,·,·,10.2,·,·,·,·
O=[N+]([O-])c1ccc(N2CCOCC2)cc1NC(c1ccccc1)c1ccccc1,-10.2%,16.4µM*,-10.7,-4.8%,-2.1,i,·,·,·
CCOc1ccc(-n2c(SCC(=O)Nc3ccc(S(=O)(=O)Nc4nccs4)cc3)nnc2-c2ccc(C(C)(C)C)cc2)cc1,·,·,·,·,3.2,·,·,·,·
Cc1ccc(NS(=O)(=O)c2cccc(C(=O)O)c2)cc1C,4.4%,·,·,?,·,·,·,·,·
CCOc1ccc(CCNc2ncnc3onc(C)c23)cc1OCC,0.6%,i,·,7.31µM*,1.6,2.59µM*,3.0%,-3.1%,?
CCCCCCCCN1C(=O)[C@@H](CC(=O)NCc2ccc(C)o2)C[C@@]2(C(=O)OC)C1=C[C@H](COCc1ccccc1)O[C@@H]2C,·,·,·,·,-3.0,·,·,·,·
COC(=O)[C@@]12CCCCC3=C1N(CCC3)C(=O)[C@H]2CC(=O)NCc1ccc(C)o1,·,·,·,·,-5.8,·,·,·,·
COC(=O)[C@]12C[C@H](CC(=O)NCc3cccc(C(F)(F)F)c3)C(=O)N(CCc3ccc(OC)c(OC)c3)C1=C[C@H](C(C)C)O[C@@H]2C1CC1,·,·,·,·,-0.2,·,·,·,·
CCCSC1=C(C#N)C(c2ccc(OC)cc2)C2=C(CC(C)(C)CC2=O)N1 (centres undefined),-28.6%,i,-18.5,23.1µM*,-3.1,i,·,·,·
O=C(CN1Cc2ccccc2C1=O)Nc1cc(F)ccc1F,11.9%,i,·,25.6%,-3.8,i,·,·,·
CCCCS(=O)(=O)N[C@@H](Cc1ccc(OCCCCC2CCNCC2)cc1)C(=O)O,·,·,·,·,-0.6,·,·,·,·
CC(=O)c1ccc(NC(=O)NC2CCCCN(Cc3cccc(Cl)c3)C2=O)cc1 (centres undefined),·,·,·,·,-3.4,·,·,·,·
Cc1cc(NC(=O)c2cc(-c3ccc(F)cc3)on2)nn1Cc1ccc(Cl)cc1,-13.7%,·,·,6.51µM*,3.1,·,-0.3%,-10.2%,2.91µM*
COc1ccc(/C=N/OCC(=O)N2CC3(C)CC2CC(C)(C)C3)cc1OC (centres undefined),-14.9%,16.4µM*,0.1,?,1.4,i,·,·,·
c1nc(NCC2CC2)c2cc(-c3ccc4c(c3)OCO4)ccc2n1,·,·,·,·,-5.6,·,·,·,·
CCCCN1CC[C@H](C)Oc2cc(Br)ccc2S1(=O)=O,·,·,·,·,-3.8,·,·,·,·
CCc1cc(C(=O)NNC(=S)Nc2cccc(C)c2)cs1,-2.8%,i,9.1,?,2.0,i,·,·,·
CCCCN1CCS(=O)(=O)N(Cc2cn(Cc3ccc(C)cc3)nn2)C(C(=O)OC)C1 (centres undefined),·,·,·,·,-0.1,·,·,·,·
